About 79,000 compounds went through this panel and 15% of them were active in at least one assay; those are over-represented in the sample as a whole. Active and inactive are the calls of the source. Cut-off read from the data, not from the text of the source: active = growth inhibition above about 70%; inactive = the rest.
Assays:
[1] = NCI Yeast Anticancer Drug Screen. Data for the rad52 strain (AID 147);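 note: 0% = growth of vehicle-treated control cultures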; details: S. cerevisiae rad52 mutant growth inhibition, stronger effect = higher value
Method in brief: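 Inhibition of yeast growth, referenced to vehicle controls, was the measured output for a strain with defective DNA damage repair.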

[2] = NCI Yeast Anticancer Drug Screen. Data for the wt1 strain (AID 149);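 note: 0% = growth of vehicle-treated wt1 cultures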; details: S. cerevisiae wt1 strain (SPY 50644) growth inhibition, stronger effect = higher value
Method in brief: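 The wt1 strain was treated with compounds, and growth was compared with vehicle-treated cultures to give inhibition.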

[3] = NCI Yeast Anticancer Drug Screen. Data for the rad50EPP+ strain (AID 151);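 note: 0% = growth of vehicle-treated control cultures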; details: S. cerevisiae rad50 mutant strain, stronger effect = higher value
Method in brief: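 Genetically defined yeast (rad50EPP+, DNA damage repair alteration) is grown with compound, and inhibition of growth is expressed relative to vehicle-treated controls.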

[4] = NCI Yeast Anticancer Drug Screen. Data for the rad50 strain (AID 155);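 note: 0% = growth of vehicle-only cultures of the same strain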; details: S. cerevisiae rad50 strain growth inhibition, stronger effect = higher value
Method in brief: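 Cells are treated with compound, grown, and their growth is then scored against vehicle-only cultures of the same repair-deficient yeast strain.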

[5] = NCI Yeast Anticancer Drug Screen. Data for the mec2-1 strain (AID 157); details: S. cerevisiae mec2-1 strain, stronger effect = higher value
Method in brief: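 Each compound was tested on mec2-1 yeast, a strain altered in DNA damage repair or cell cycle control. Growth inhibition is reported relative to vehicle.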

[6] = NCI Yeast Anticancer Drug Screen. Data for the sgs1 mgt1 strain (AID 161);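 note: 0% = growth of cultures given vehicle only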; details: S. cerevisiae sgs1 mgt1 strain, stronger effect = higher value
Method in brief: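 Mutant yeast exposed to compound; growth scored against vehicle-only wells.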

[7] = NCI Yeast Anticancer Drug Screen. Data for the CLN2oe strain (AID 163);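 note: 0% = growth of vehicle-only control cultures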; details: S. cerevisiae CLN2oe strain, stronger effect = higher value
Method in brief: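 First, the altered yeast strain was treated with each compound; second, its growth was measured; finally, inhibition was derived by comparison with vehicle controls.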

[8] = NCI Yeast Anticancer Drug Screen. Data for the cln2 rad14 strain (AID 165);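 note: 0% = growth equal to vehicle treated cultures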; details: S. cerevisiae cln2 rad14 strain, stronger effect = higher value
Method in brief: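 Test compounds were added to cln2 rad14 yeast cultures; inhibition of growth was then determined by comparison with vehicle treatment.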

[9] = NCI Yeast Anticancer Drug Screen. Data for the bub3 strain (AID 167); details: S. cerevisiae bub3 mutant strain, stronger effect = higher value
Method in brief: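 Part of a panel of yeast mutants defective in DNA damage repair or cell cycle regulation. Each strain is grown with compound, and inhibition is calculated relative to solvent-treated cultures.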

[10] = NCI Yeast Anticancer Drug Screen. Data for the wt2 strain (AID 169);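 note: 0% = growth of vehicle-treated yeast cultures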; details: S. cerevisiae wt2 strain growth inhibition, stronger effect = higher value
Method in brief: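 The panel's yeast strains carry defined changes in DNA repair or cell cycle genes. Each strain is grown with compound, and growth loss is scored relative to vehicle.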

[11] = NCI Yeast Anticancer Drug Screen. Data for the mlh1 strain (AID 171);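 note: 0% = growth of vehicle-treated control cultures of the same strain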; details: S. cerevisiae mlh1 strain growth inhibition, stronger effect = higher value
Method in brief: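 Inhibition values reflect reduced yeast growth in the presence of compound, referenced to vehicle controls, using a strain chosen for its alteration in DNA repair or cell cycle control.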

[12] = NCI Yeast Anticancer Drug Screen. Data for the sgs1 strain (AID 173);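 note: 0% = growth of vehicle-only control cultures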; details: S. cerevisiae sgs1 mutant, stronger effect = higher value
Method in brief: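 Vehicle-treated cultures served as reference for growth inhibition of a yeast strain altered in DNA damage repair or cell cycle control after compound exposure.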

[13] = NCI Yeast Anticancer Drug Screen. Data for the mlh1 rad18 strain (AID 175); details: S. cerevisiae mlh1 rad18 strain growth inhibition, stronger effect = higher value
Method in brief: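 Inhibition values reflect reduced growth of mutant yeast versus vehicle-treated controls following compound exposure; the mutations affect DNA damage repair.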

[14] = NCI Yeast Anticancer Drug Screen. Data for the rad18 strain (AID 177); details: S. cerevisiae rad18 mutant growth inhibition, stronger effect = higher value
Method in brief: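 Steps: expose repair-mutant yeast to compound; measure growth; express as inhibition relative to vehicle control.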

[15] = at 5.0 µM (retest, dose inferred, filed as 0.5)
[16] = at 50.0 µM (retest, dose inferred, filed as 5.0)

Measured: growth inhibition

O=Cc1coc2ccccc2c1=O
active: [3]; at 100.0 µM 91% | [5]; [16] 70% | [6]; [16] 98% | [6]; at 50.0 µM 89.7% | [8]; at 50.0 µM 75.2% | [9]; [16] 87% | [9]; at 50.0 µM 88.8% | [10]; at 100.0 µM 99%
inactive: [1]; at 1.2 µM -9% | [1]; at 3.7 µM 3% | [1]; at 11.0 µM 11% | [1]; at 33.0 µM 22% | [1]; at 100.0 µM 48% | [2]; at 1.2 µM 10% | [2]; at 3.7 µM 19% | [2]; at 11.0 µM 18% | [2]; at 33.0 µM 22% | [2]; at 100.0 µM 42% | [3]; at 1.2 µM 2% | [3]; at 3.7 µM 11% | [3]; at 11.0 µM 28% | [3]; at 33.0 µM 66% | [4]; at 1.2 µM -23% | [4]; at 3.7 µM 10% | [4]; [15] 12% | [4]; at 11.0 µM 17% | [4]; at 33.0 µM 24% | [4]; [16] 26% | [4]; at 50.0 µM 20.4% | [4]; at 100.0 µM 57% | [5]; at 1.2 µM -7% | [5]; at 3.7 µM 12% | [5]; [15] -15% | [5]; at 11.0 µM 18% | [5]; at 33.0 µM 18% | [5]; at 50.0 µM 35.2% | [5]; at 100.0 µM 65% | [6]; [15] 9% | [7]; at 1.2 µM -1% | [7]; at 3.7 µM 25% | [7]; at 11.0 µM 27% | [7]; at 33.0 µM 2% | [7]; at 100.0 µM 40% | [8]; [15] 6% | [8]; [16] 19% | [9]; at 1.2 µM 5% | [9]; at 3.7 µM 13% | [9]; [15] 2% | [9]; at 11.0 µM 8% | [9]; at 33.0 µM 15% | [9]; at 100.0 µM 51% | [10]; at 1.2 µM -17% | [10]; at 3.7 µM -11% | [10]; at 11.0 µM 3% | [10]; at 33.0 µM 12% | [11]; at 1.2 µM 1% | [11]; at 3.7 µM 5% | [11]; at 11.0 µM 24% | [11]; at 33.0 µM 30% | [11]; at 100.0 µM 61% | [12]; at 1.2 µM 0% | [12]; at 3.7 µM 14% | [12]; at 11.0 µM 23% | [12]; at 33.0 µM 32% | [12]; at 100.0 µM 60% | [13]; [15] -1% | [13]; [16] 16% | [13]; at 50.0 µM 62.4% | [14]; at 1.2 µM 5% | [14]; at 3.7 µM 19% | [14]; at 11.0 µM 18% | [14]; at 33.0 µM 20% | [14]; at 100.0 µM 67%

— PubChem BioAssay (NCI)
